Paper PMC4336329 (PLoS ONE, 2015)
In all, about 310,000 compounds went through this assay and about 14,000 (4.5%) showed an effect of 50% or more. Effects have a minus sign here. The sample as a whole holds a higher share of strong results than the screen did.

molecular target: human ether-à-go-go-related gene (hERG) potassium channel (human, UniProt Q12809); assay: primary screen, population patch clamp on CHO cells stably expressing hERG; higher = less effect of the substance
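Note: peak tail current of the secondary pulse compared with the same well before compound.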

Sequence of human ether-à-go-go-related gene (hERG) potassium channel (Q12809 whole entry, looked up): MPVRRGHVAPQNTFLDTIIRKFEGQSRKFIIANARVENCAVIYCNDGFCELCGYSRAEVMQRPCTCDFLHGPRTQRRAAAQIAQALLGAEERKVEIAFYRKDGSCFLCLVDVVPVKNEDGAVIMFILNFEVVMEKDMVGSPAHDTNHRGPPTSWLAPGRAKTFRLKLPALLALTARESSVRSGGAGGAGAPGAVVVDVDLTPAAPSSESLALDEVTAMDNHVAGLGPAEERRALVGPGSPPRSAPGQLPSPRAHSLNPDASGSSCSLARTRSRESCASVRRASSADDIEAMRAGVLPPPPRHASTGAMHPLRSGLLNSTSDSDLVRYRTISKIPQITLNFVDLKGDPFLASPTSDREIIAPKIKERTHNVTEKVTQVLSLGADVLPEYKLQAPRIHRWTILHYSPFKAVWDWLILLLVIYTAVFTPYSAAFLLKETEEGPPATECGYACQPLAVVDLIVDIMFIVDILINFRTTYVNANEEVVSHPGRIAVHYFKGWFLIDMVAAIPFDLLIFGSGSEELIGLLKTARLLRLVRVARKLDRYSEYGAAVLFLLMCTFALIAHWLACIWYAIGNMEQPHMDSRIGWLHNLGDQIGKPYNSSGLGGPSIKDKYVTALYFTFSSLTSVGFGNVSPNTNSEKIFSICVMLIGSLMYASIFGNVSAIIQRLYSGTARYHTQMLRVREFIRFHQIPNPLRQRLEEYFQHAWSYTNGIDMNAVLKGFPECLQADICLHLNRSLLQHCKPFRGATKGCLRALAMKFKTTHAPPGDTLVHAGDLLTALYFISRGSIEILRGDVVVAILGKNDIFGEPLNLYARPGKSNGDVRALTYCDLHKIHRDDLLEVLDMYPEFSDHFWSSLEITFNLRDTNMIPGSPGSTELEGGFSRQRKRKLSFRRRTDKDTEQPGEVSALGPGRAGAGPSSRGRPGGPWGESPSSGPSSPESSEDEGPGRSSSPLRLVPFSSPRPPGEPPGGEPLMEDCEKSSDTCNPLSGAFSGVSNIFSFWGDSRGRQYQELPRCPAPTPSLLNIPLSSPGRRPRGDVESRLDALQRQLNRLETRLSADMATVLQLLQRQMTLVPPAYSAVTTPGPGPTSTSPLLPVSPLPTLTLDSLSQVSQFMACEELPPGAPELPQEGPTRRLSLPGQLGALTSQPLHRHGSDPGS

SMILES | hERG current change (%, negative = inhibition) at 10uM
COc1cc(C(=O)OC(C)CN2CCCC2)cc(OC)c1OC.Cl (stereo not drawn) | -12.2%
Cc1ccccc1CN(C)CC(=O)NC(C)CCc1ccccc1 (stereo not drawn) | -17.2%
O=C(NCC1CCCO1)c1ccc(NC(=O)c2cccc([N+](=O)[O-])c2)cc1 (stereo not drawn) | 3.68%
O=C(Cc1c[nH]c2ccccc12)Nc1nccs1 | 0.956%
Cc1ccc(C(=O)N(Cc2cccnc2)Cc2cc3cc(C)ccc3n3nnnc23)cc1 | -23.8%
O=C(NC(Cc1ccccc1)C(=O)O)/C(=C/c1cccc([N+](=O)[O-])c1)NC(=O)c1ccco1 (stereo not drawn) | -11.4%
O=C(Nc1ccc(-n2cccn2)cc1)C1CCN(Cc2ccsc2)CC1 | -81.1%
CC(=O)Nc1c(C(=O)O)oc2ccc(Cl)cc12 | 2.23%
CCn1c(C2CCN(S(=O)(=O)c3ccc(OC)cc3)CC2)n[nH]c1=S | -18%
CCN(c1ccccc1C)S(=O)(=O)c1cc2c3c(c1)CCC(=O)N3CCC2 | -11.2%
O=C(CSc1cccc[n+]1[O-])Nc1ccc2c(c1)OCO2 | 6.96%
N#Cc1ccccc1COC(=O)CCC(=O)c1cccs1 | -4.58%
CCOC(=O)CC(NC(=O)Cc1cccs1)c1ccccc1Cl (stereo not drawn) | 5.29%
O=C(c1ccccc1)c1ccc(NCCCn2ccnc2)c([N+](=O)[O-])c1 | -81.3%
Brc1cc2c(cc1/C=N/Nc1nc(N3CCOCC3)nc(N3CCOCC3)n1)OCO2 | -5%
O=C(O)c1ccc(/C=C/c2nc3sc4c(c3c(=O)[nH]2)CCC4)cc1 | 14.2%
O=C(c1ccco1)n1nc(-c2ccccc2)nc1SCc1ccccc1 | 3.93%
Cc1cccc(C)c1NC(=O)CN(C)C(=O)c1cc(S(=O)(=O)N2CCOCC2)ccc1N1CCCC1 | -3.99%
Cn1cncc1COC(=O)c1ccc(Cl)cc1 | 5.21%
Cl.O=S(=O)(NCC(c1ccco1)N1CCCCC1)c1ccccc1C(F)(F)F (stereo not drawn) | -6.8%
O=C(NCCCn1ncc2ccccc21)c1cc(COc2c(F)cccc2F)on1 | 6.73%
Cc1noc(NS(=O)(=O)c2ccc(NC(=O)c3ccc(N(C)C)cc3)cc2)c1C | 12.2%
CCOC(=O)c1c(CN(C)C)oc2cc(CN(C)C)c(O)c(CSc3ccccc3)c12.Cl | -19.3%

SMILES | hERG current change (%, negative = inhibition) at 10uM
OCC#CC[N+]1(CC#Cc2ccccc2)CCCC1.[Br-] | 14.5%
CCn1c(SCC(=O)Nc2oc(-c3ccccc3)c(-c3ccccc3)c2C#N)nnc1-c1ccncc1 | -68.2%
Nc1cc(N)nc(SCC(=O)Nc2ccc3c(c2)OCCCO3)n1 | 8.03%
CCOC(=O)CNC(=O)/C(=C\c1ccc(F)cc1)NC(=O)c1ccccc1 | -26.4%
COc1cccc(N2CCN(c3ccc4nnc(CCC(=O)N5CCN(C)CC5)n4n3)CC2)c1 | -1.62%
CCCc1cc(=O)n(-c2nc3ccccc3s2)[nH]1 | 11.2%
CCOC(=O)c1ccc(-n2ccnc2)c(NC(=O)c2cccc(Br)c2)c1 | -42.1%
COc1ccccc1NC(=O)CN1C(=O)NC(CC(C)C)C1=O (stereo not drawn) | 4.37%
FC(F)Sc1ccc(-n2cc(-c3ccccc3)[n+]3c2CCC3)cc1.[Br-] | -77.9%
O=C(NCc1ccccn1)C1CCC(=O)N(Cc2ccc(Cl)cc2)C1 (stereo not drawn) | 18.7%
Cl.Fc1ccc(Nc2nc(N3CCOCC3)c3ccccc3n2)cc1 | -2.91%
CC1CCN(c2ccc3nnc(CCC(=O)N4CCN(c5ccc(F)cc5)CC4)n3n2)CC1 | -66.2%
FC(F)(F)c1cccc(NCc2n[nH]c(=S)n2C2CCCCC2)c1 | 41.2%
COc1ccc(C(=O)CN2C(=O)NC3(CCCc4ccccc43)C2=O)cc1 (stereo not drawn) | -36.2%
O=C(CSc1nnc(-c2ccco2)n1Cc1ccco1)NCc1ccccc1 | -50.8%
Oc1sc(C=Nc2ccccc2)c2ccccc12 | 7.99%
CCCC(C(=O)Nc1cccc(S(=O)(=O)N2CCCC2)c1)c1ccccc1 (stereo not drawn) | -48.2%
CC1CCN(Cc2cc(=O)oc3cc(O)c(Cl)cc23)CC1 | 9.11%
Fc1ccc(OCCCCCCN2CCCC2)cc1 | -9.37%
CCOC(=O)c1ccc(NC(=O)Cc2coc3cc4c(cc23)CCC4)cc1 | 5.55%
N=c1c(C(=O)NCC2CCCO2)cc2c(=O)n3ccccc3nc2n1C1CCCC1 (stereo not drawn) | -76.9%
Cc1cn(C2C=CC(CO)O2)c(=O)[nH]c1=O (stereo not drawn) | 4.79%
CSCC(C)N1CCC(n2nccc2NC(=O)c2ccc3c(c2)OCO3)CC1 (stereo not drawn) | -2.95%

SMILES | hERG current change (%, negative = inhibition) at 10uM
Cc1ccc(C)c(CN2CCC(n3nccc3NC(=O)C3CCCC3)CC2)c1 | -69.9%
N#Cc1cc([N+](=O)[O-])ccc1NC(=O)CSc1n[nH]c(=O)n1C1CC1 | 1.42%
Cc1c(NC(=O)CN2CCN(c3ccc(O)cc3)CC2)c(=O)n(-c2ccccc2)n1C | 21%
CCc1ccc(CNC(=O)CCC(=O)N2Cc3cccc(OC)c3Oc3ncccc32)cc1 | -75%
COC(=O)c1nc2cc3c(cc2c(C)c1C(=O)OC)OCO3 | 10.8%
CC[C@]12C=CCN3CCC4(c5cc(Br)c(OC)cc5N(C)C4[C@@](O)(C(=O)OC)[C@@H]1OC(C)=O)C32 (stereo partly drawn) | 7.6%
Cc1ccc2oc(=O)cc(CN3CCN(C/C=C/c4ccccc4)CC3)c2c1 | -76.9%
CC(C)CCN1CCC(n2nccc2NC(=O)c2ccc3c(c2)OCO3)CC1 | -5.16%
Cc1[nH]n(-c2ccccc2)c(=O)c1N=Nc1ccc(C(=O)O)cc1 | 25.7%
O=C(Nc1nc2ccccc2[nH]1)c1cccc(Cl)c1 | 17.5%
Cc1cccc(-c2nc(CS(=O)CC(=O)N3CC(C)CC(C)C3)c(C)o2)c1 (stereo not drawn) | -25.3%
Clc1ccc(C(c2nnnn2C2CCCC2)N2CCSCC2)cc1 (stereo not drawn) | -24.4%
COc1ccc(C2=NC(=O)NC2c2ccc(OC)cc2)cc1 (stereo not drawn) | -29.4%
CC(C)(C)c1ccc(C(=O)C2CCCN(C(=O)C3CCOCC3)C2)cc1 (stereo not drawn) | -7.14%
CC(=O)c1c(N2CCCC2)nc(=S)n(-c2ccccc2)c1C | -0.251%
CC1CC(C)CN(C(=O)c2ccc(Br)c(S(=O)(=O)N3CCOCC3)c2)C1 (stereo not drawn) | -26.6%
O=c1[nH]c2ccc(Cl)cc2c(-c2ccccc2)c1N1CCOCC1 | 2.46%
C=CCNc1nc(C2(C)CC3(CC(C)OC3=O)C(=O)O2)cs1 (stereo not drawn) | -4.86%
CN=C(NC(=O)Nc1c(C)cccc1C)NC(=O)Nc1c(C)cccc1C | 3.97%
Cc1ccccc1OCCCN1CCOCC1 | 9.44%
O=C(N/C(=C/c1ccc(Br)cc1)C(=O)N1CCOCC1)c1ccco1 | -24.1%
Cc1ccc(C)c(OCC(O)CN2CCC(Cc3ccccc3)CC2)c1.Cl (stereo not drawn) | -67.6%
CN(Cc1ccc(OC(F)F)cc1)C(=O)c1ccc2nccnc2c1 | -67.8%

SMILES | hERG current change (%, negative = inhibition) at 10uM
CN(C)CCCNCCCNC(=O)/C(=N\O)c1ccccc1 | 6.64%
COc1cccc2c1OCC(C(=O)Nc1nccs1)=C2 | -0.366%
Nc1ccc(Oc2ccc(Br)cc2)cc1 | -4.61%
CCCn1c(NC(=O)c2cccc(S(=O)(=O)N3CCCC3)c2)nc2ccccc21 | -28.8%
Cc1c(OCC(=O)NCC(O)c2ccccc2)ccc2c3c(c(=O)oc12)CCC3 (stereo not drawn) | -8.23%
c1ccc(C[C@H]2CN=C(Nc3ccccc3)N2CC2CCC2)cc1 | -63%
COc1ccc(CN2CCCC(C(=O)N3CCc4ccccc4C3)C2)cc1OC (stereo not drawn) | -62%
CN1CCN(C(c2cc3cc4c(cc3[nH]c2=O)OCCO4)c2nnnn2C2CCCC2)CC1 (stereo not drawn) | -9.91%
O=c1c2cc(NC(=S)N3CCCCC3)ccc2nc2n1CCCCC2 | -55.7%
COC(=O)c1ccc(N2C(=O)C3CC=CC(C)C3C2=O)cc1 (stereo not drawn) | 19.3%
CCN(CC)S(=O)(=O)c1ccc(NC(=O)C2CCCO2)cc1 (stereo not drawn) | 6.96%
CCN(CC)S(=O)(=O)c1cc(C(=O)Nc2cc(C)on2)c(Cl)cc1Cl | 12.3%
O=c1c2ccccc2nc2c3ccccc3c(NCCO)nn12 | -7.34%
CN(C)c1ccc(P(=O)(OC2CCCCC2)C(O)c2ccncc2)cc1 (stereo not drawn) | 11.2%
COC(=O)c1cn(C)c2ccc(S(=O)(=O)N3CC(C)CC(C)C3)cc2c1=O (stereo not drawn) | -5.76%
CC1CN(CCCOc2ccc([N+](=O)[O-])cc2)CC(C)O1.O=C(O)C(=O)O (stereo not drawn) | -71.6%
CC1CCN(CCCn2c(SCC(=O)Nc3ccccc3Cl)nc3ccccc3c2=O)CC1 | -70.8%
COC(=O)c1ccc(CNC(=O)COC(=O)c2cc(Cl)nc(Cl)c2)cc1 | 8.69%
C=CCc1cccc2cc(C(=O)N3CCN(C(=O)OCC)CC3)c(=O)oc12 | -26.9%
CC(C)C(NS(=O)(=O)c1cccs1)C(=O)NCc1ccccc1Cl (stereo not drawn) | 0.166%
COc1ccc(CN(C)C(=O)c2cccc(C(=O)N(C)Cc3ccc(OC)cc3)c2)cc1 | -65.6%
